Rows were chosen to be rich in hits. Some 0.51% of all compounds tested hit in one or more screens of this group.
E coli growth-1: E. coli growth inhibition; Escherichia coli growth, OD600, 23 h; active compounds read low; OD600 absorbance (concentration not given with the values); hit rate 0.21% among 330,000; AID 1053175;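 active = OD600 absorbance below the run mean of sample wells minus 3.6 SD, in any replicate, cut at about 0.56 in these data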
E coli growth-2: reduces bacterial viability in AddAB counter-screen. E. coli V3065 growth, OD600 absorbance, 18 h. inhibition, % at 11.9 µM. hit rate 0.27% among 330,000;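 active = inhibition above the campaign's mean inhibition across all tested compounds plus 3 SD, cut at about 9.9% in these data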;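 note: uninfected addAB+ strain grown without phage in ampicillin broth; 0% = DMSO wells and 100% = ciprofloxacin 0.95 µg/ml wells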
AddAB inh: less growth of phage-infected E. coli with AddAB; E. coli expressing H. pylori AddAB, absorbance growth; hit rate 0.29% among 330,000; AID 435030; inhibition, % at 11.9 µM; in the data active = inhibition above about 12%;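 note: 0% = vehicle wells of infected cells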
phage Ecoli inh: E. coli growth loss with phage present; growth absorbance; inhibition, % at 11.9 µM; hit rate 0.26% among 360,000; AID 651602; in the data active = inhibition above about 11%
Tat export inh: E. coli Tat transport inhibition; E. coli MC4100 TorA-mCherry Tat export, fluorescence; inhibition, % at 10 µM; hit rate 0.036% among 340,000; AID 488895;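 active = mean replicate inhibition at least 50% and at least half of replicates individually reaching 50%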;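 note: exported cargo escapes ClpAP degradation while cytoplasmic cargo is degraded and loses fluorescence; 0% = median of neutral control wells and 100% = median of NaSCN control wells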
RecBCD conf: growth loss of phage-infected V66 E. coli, RecBCD confirmation screen; shares compounds with phage Ecoli inh; E. coli V66 + T4 2- phage, growth OD; inhibition, % at 11.9 µM; hit rate 45% among 890;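 active = mean inhibition over triplicates exceeding the hit threshold derived in the original primary screen, cut at about 11% in these data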
Ecoli viability: counter-screen for RecBCD inhibitors: inhibitors of bacterial viability; AID 651983; hit rate 29% among 890; shares compounds with phage Ecoli inh; E. coli viability, absorbance (OD) growth; inhibition, % at 11.9 µM; in the data active = inhibition above about 20%;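 note: E. coli strain V66 grown with compound alone and no phage infection; 0% = bacteria with DMSO vehicle only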
AddAB counter: growth loss of phage-infected AddAB E. coli, RecBCD counter-screen. shares compounds with phage Ecoli inh. E. coli expressing H. pylori AddAB + T4 phage, OD growth; gene 2 mutant T4, recBCD-deleted host. inhibition, % at 11.9 µM. hit rate 45% among 890;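 active = mean inhibition above the solvent-only control wells' mean plus 3 SD, cut at about 22% in these data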;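 note: higher means less bacterial growth from phage killing when AddAB is blocked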
Numbers without * were called inactive; nt = no result given; ! = not confirmed by another sample.

SMILES | E coli growth-1 | E coli growth-2 | AddAB inh | phage Ecoli inh | Tat export inh | RecBCD conf | Ecoli viability | AddAB counter
O=c1[nH]cnc2c1ncn2C1OC(CO)C(O)C1O (configuration not stated) | 0.67 | nt | nt | 3 | 0 | nt | nt | nt
COc1cccc(/C=N/Nc2nccnc2Cl)c1O | nt | nt | nt | 1 | 2 | nt | nt | nt
CCNC(=S)Nc1ccc(Cl)c(C(F)(F)F)c1 | 0.6 | 7 | 7 | 12* | 6 | 4 | 4 | 12
Oc1ccc(C=NNC(=S)Nc2cccnc2)nc1 | nt | nt | nt | 21* | 1 | 19* | 21* | 36*
CCC(C)C(Nc1nc(-c2ccccc2)nc2c1oc1ccccc12)C(=O)O (configuration not stated) | 0.67 | nt | nt | nt | nt | nt | nt | nt
Fc1ccc(CNC(=S)Nc2ccc(Cl)cc2)cc1 | 0.63 | 8 | 8 | 12* | -2 | 5 | 7 | 7
CC(=O)SC1CC(=O)N(c2c(C)cccc2C)C1=O (configuration not stated) | 0.67 | -2 | -1 | 12* | -4 | -1 | -1 | 2
COC(=O)C1N2C(=O)C(NC(=O)COc3ccccc3)C2SC1(C)C (configuration not stated) | 0.65 | nt | nt | nt | nt | nt | nt | nt
CC(=O)NC(c1ccc(Cl)cc1Cl)c1ccc2cccnc2c1O (configuration not stated) | nt | nt | nt | 24* | -19 | 17* | 20* | 21
O=C1SCCN1N=Cc1ccc([N+](=O)[O-])o1 | 0.063* | nt | nt | 69* | -2 | 62* | 98* | 100*
COc1ccc(Br)cc1C=NNC(=O)c1ccc(COc2ccc3c(c2)CCC3)o1 | 0.71 | nt | nt | nt | nt | nt | nt | nt
COc1ccccc1NC(=S)NN=C(C)c1ccccn1 | nt | nt | nt | 17* | 8 | 14* | 14 | 20
NS(=O)(=O)c1ccc(CCNC(=O)CC(NC(=O)c2ccccc2Cl)c2ccccc2)cc1 (configuration not stated) | 0.67 | -2 | -2 | 15* | 2 | -1 | 0 | 5
O=C(NNC(=O)c1cc(Cl)ccc1O)c1ccc(NS(=O)(=O)c2cccs2)cc1 | 0.67 | 2 | 5 | 11* | -20 | 3 | 3 | 2
O=C(C=Cc1ccccc1)c1cc(Br)ccc1O | 0.64 | nt | nt | 2 | 1 | nt | nt | nt
CC(c1ccccc1)n1nnc(COCc2ccccc2)c1C#CCOCc1ccccc1 (configuration not stated) | 0.7 | nt | nt | nt | nt | nt | nt | nt
N#CCC(=O)N1CC2(CC(c3cccc(NC(=O)COc4ccc(Cl)cc4)c3)=NO2)CC1C(N)=O (configuration not stated) | 0.7 | nt | nt | nt | nt | nt | nt | nt
COc1ccc(NC(=O)CSc2ccc(-c3cccnc3)nn2)cc1 | 0.64 | 0 | 5 | 4 | 1 | nt | nt | nt
COc1cc(C=NO)nc(-c2ccccn2)c1 | nt | nt | nt | 39* | -22 | 32* | 41* | 33*
COc1cc(/C=N/NC(=O)c2ccncc2)ccc1O | nt | -3 | -2 | 100*! | -9 | -2 | -1 | -1
CCn1cc(C(=O)OC)c(=O)c2ccc(C)nc21 | 0.7 | 3 | 2 | 4 | 3 | nt | nt | nt
COc1ccc(S(=O)(=O)N(CCC(N)=O)Cc2ccco2)cc1OC | 0.64 | -1 | 1 | 98* | 19 | -2 | -2 | -4
CC(=Cc1ccccc1)C(=O)NCCc1ccccc1 | 0.7 | nt | nt | nt | nt | nt | nt | nt
COC(=O)C1=C(C)N(c2ccc(Cl)cc2)C(=Cc2cccs2)C1=O | 0.71 | nt | nt | nt | nt | nt | nt | nt
C[C@@]12C(=O)N(c3cccc(Br)c3)C(=O)N1C(c1ccc(Cl)cc1)C1C(=O)N(C3CCCCC3)C(=O)C12 (some centres not stated) | 0.72 | nt | nt | nt | nt | nt | nt | nt
SMILES | E coli growth-1 | E coli growth-2 | AddAB inh | phage Ecoli inh | Tat export inh | RecBCD conf | Ecoli viability | AddAB counter
CC1NC(=CC(=O)c2ccccc2)N(O)C1(C)C (configuration not stated) | 0.67 | nt | nt | nt | nt | nt | nt | nt
OC(c1cccc(Cl)c1)c1ncc(-c2ccc3ccccc3c2)[nH]1 (configuration not stated) | nt | nt | nt | 15* | nt | 12* | 16 | 20
NC(=S)n1[nH]c(-c2ccc([N+](=O)[O-])cc2)c(N=Nc2cccc(Cl)c2)c1=O | 0.64 | nt | nt | 2 | -8 | nt | nt | nt
C#CCOCCOCCOCCNc1nc(N2CCN(C(=O)C(CCCCN)n3cc(C(N)C(C)CC)nn3)CC2)nc(N2CCN(C(=O)C(Cc3ccc(O)cc3)n3cc(C(N)C(C)CC)nn3)CC2)n1 (configuration not stated) | 0.69 | nt | nt | nt | nt | nt | nt | nt
CCCCN1C(=N)N(C(CCC)CN2CCCC2CN2C(N)=NCC2Cc2ccccc2)CC1Cc1ccccc1 (configuration not stated) | 0.69 | nt | nt | nt | nt | nt | nt | nt
CCOC(=O)C1=CN2CCCCC2CC1=O (configuration not stated) | 0.65 | nt | nt | nt | nt | nt | nt | nt
CN(C)CCNc1cccc2sc3ccc(O)cc3c(=O)c12 | nt | nt | nt | 13* | nt | -3 | -3 | 3
Oc1c(Cl)cc(Cl)c2cccnc12 | 0.071* | nt | nt | 43* | 5 | 55* | 62* | 51*
O=C(NNc1cc(Cl)ccc1Cl)c1cccs1 | 0.66 | 1 | 5 | 54* | -9 | 1 | 0 | 4
Nc1nc(N)c2cc(S(=O)(=O)c3ccc4ccccc4c3)ccc2n1 | nt | nt | nt | 28* | nt | 101* | 99* | 101*
c1ccc(N2CCN(c3nc(NCc4ccco4)c4ccccc4n3)CC2)cc1 | 0.7 | 0 | 7 | 2 | 0 | nt | nt | nt
O=C(N/N=C\C=C\c1ccc([N+](=O)[O-])o1)c1cccs1 | nt | nt | nt | 98* | 23 | 105* | 107* | 104*
O=C(Cc1cnn(-c2ccccc2)c1)c1ccc(O)c(O)c1O | 0.64 | 8 | 12 | 11* | 12 | 2 | 5 | 10
CCn1cc(C(=O)O)c(=O)c2cc(F)c(N/N=C/c3ccccc3)cc21 | nt | -1 | 2 | 1 | 0 | nt | nt | nt
Oc1ccc(Cc2ccccc2)c2cccnc12 | 0.64 | nt | nt | 15* | nt | 6 | 11 | 17
CN(CC(=O)Nc1ccc(F)cc1)C(=O)CSc1nc2ncc(Cl)cc2[nH]1 | 0.7 | -2 | 0 | 3 | -3 | nt | nt | nt
O=[N+]([O-])c1ccc(NC(=S)NCCc2ccc(Cl)cc2)cc1 | 0.58 | 11* | 11 | 13* | -19 | 3 | 5 | 9
O=c1c(O)cccc2cc(O)c(O)c(O)c12 | 0.63 | 11* | 11 | 14* | 53* | 8 | 9 | 10
Cc1ccc(NC(=O)Nc2ncccc2C)cc1 | 0.71 | 2 | 4 | 4 | 10 | nt | nt | nt
Nc1nc(N)c2cc(Sc3cccc(C(F)(F)F)c3)ccc2n1 | nt | nt | nt | 61* | nt | 67* | 58* | 86*
NS(=O)(=O)c1ccc(NC(=S)Nc2ccc(S(=O)(=O)Nc3nccs3)cc2)cc1 | nt | nt | nt | 11* | nt | 3 | 3 | 8
O=C(NC(=Cc1ccc([N+](=O)[O-])cc1)C(=O)N1CCCCC1)c1ccccc1 | 0.73 | nt | nt | nt | nt | nt | nt | nt
